The values below come from PubChem BioAssay AID1851 (National Center for Advancing Translational Sciences (NCATS), 2009).

Screen size: about 16,000 compounds; about 5,700 (36%) were called active. Another 24% or so got no clear call; they are omitted. The list shows a part of the results. A number with no mark means an inactive call. The call rests on the fitted dose curve; in most records, active means well fitted curve in the direction sought with a large enough effect; inconclusive means small, poorly fitted or top-dose-only effect, or effect the other way; inactive means no such curve, though single readings can be large or run the other way.
On the % scale 0 is the no-effect control and ±100 the full control effect.

Cytochrome P450 1A2 (Homo sapiens), sequence (P05177 whole entry, looked up): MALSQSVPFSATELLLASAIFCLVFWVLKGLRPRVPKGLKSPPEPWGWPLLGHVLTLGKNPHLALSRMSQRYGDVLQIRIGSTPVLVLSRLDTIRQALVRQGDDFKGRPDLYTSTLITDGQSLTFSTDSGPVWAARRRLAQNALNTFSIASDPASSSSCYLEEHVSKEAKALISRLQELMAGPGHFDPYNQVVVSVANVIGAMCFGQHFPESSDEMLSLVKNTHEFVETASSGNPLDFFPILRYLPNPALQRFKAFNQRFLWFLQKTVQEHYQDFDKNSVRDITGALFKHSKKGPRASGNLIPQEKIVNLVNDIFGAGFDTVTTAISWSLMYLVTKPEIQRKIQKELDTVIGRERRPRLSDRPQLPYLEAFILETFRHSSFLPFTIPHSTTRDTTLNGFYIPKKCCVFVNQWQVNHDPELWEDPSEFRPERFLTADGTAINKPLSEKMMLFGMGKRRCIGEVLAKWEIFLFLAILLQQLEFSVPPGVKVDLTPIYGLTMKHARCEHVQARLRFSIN

This assay addresses Cytochrome P450 1A2 (Homo sapiens) (UniProt P05177). Description: Cytochrome panel assay with activity outcomes. Particulars: recombinant CYP, pro-luciferin dealkylation, luminescence, p450-cyp1a2; series mostly up to 57.1 µM; activity, negative = inhibition: at the top concentration.
With `CC(C)CO/N=C1/C[C@@H](O)[C@@H](O)[C@@H]2[C@@H]3C(=O)N([C@@H](C)c4ccccc4)C(=O)[C@H]3CC[C@@H]12`, the “activity, negative = inhibition” value was -9.02% [at 11.4 µM].
Still for that read-out and setting: for `CC(C)CN1CCC2(CC1)CCN(S(=O)(=O)c1ccccc1)CC2` the value was 8.32%.
As to `Cc1cccc(C)c1NC(=O)CS(=O)CC(=O)Nc1ccc(F)cc1F` (centres undefined), the “activity, negative = inhibition” value is -14.2%.
`N#Cc1c(N2CCN(C(=O)c3ccccc3Cl)CC2)nc(-c2ccccc2)c2c1CCCC2`: the “activity, negative = inhibition” value was -15.6%.
Take `CC1CCN(CCCCOc2ccccc2[N+](=O)[O-])CC1`: the “activity, negative = inhibition” value was -15.7%.
As for `CN(C)S(=O)(=O)Nc1ccccn1`, the activity, negative = inhibition is -5.82% [at 11.4 µM].
With `C=CCNCCCCOc1c(Cl)cc(C)cc1Br`, the AC50 is 0.2 µM (active).
As for `Cc1nc2cnc(Oc3cccc(Cl)c3)nc2n(C2CC2)c1=O`, the AC50 was 6.31 µM (active).
With `Cc1ccc(-n2c(SCC(=O)NCc3ccco3)nc3sc4c(c3c2=O)CC(C)(C)SC4)cc1`, the “activity, negative = inhibition” value is -16.6%.
Still for that read-out and setting: for `Cc1cccc(NC2=NC(=S)N(c3ccc(C(=O)O)cc3)C23CCCCC3)c1` the value was -0.631%.
Consider `CCOc1cc(C2NN=C(c3ccccc3)S2)ccc1OCc1ccccc1Cl` (centres undefined), for which the AC50 was 3.16 µM (active).
Take `COc1ccc(OCC(=O)NNC(=O)c2ccc(-c3ccccc3)cc2)cc1`: the AC50 result is “inactive”.
For `COc1ccc(/C=N/NC(=O)CCc2ccccc2)cc1O`, the AC50 was 25.1 µM (active).
As for `Cc1noc(C)c1-c1ccc2ncnc(N3CCOCC3)c2c1`, the AC50 is 12.6 µM (active).
Regarding `Cc1ccccc1CN1CCN(CC(=O)NCCCN2CCN(c3ccc(F)cc3)CC2)C1=O`, the “activity, negative = inhibition” value is 0.19%.
As to `CC(C)n1nnnc1SCC(=O)c1ccc2c(c1)OCCO2`, the AC50 was 5.01 µM (active).
As to `CC(=O)NCCNc1ncncc1-c1ccc(N(C)C)cc1`, the AC50 was 6.31 µM (active).
As to `CC/C=C\CC[C@H](O)C1=CCCCC1=O`, the activity, negative = inhibition was -2.33% [at 11.4 µM].
Regarding `CCOC(=O)CCc1c(C)nc2ncnn2c1C`, the “activity, negative = inhibition” value is -15.3%.
As to `O[C@H](CNc1ccccn1)c1ccccc1`, the “activity, negative = inhibition” value was -29.6% [at 11.4 µM].
`CCOc1cc(/C=C2\C(=O)N(Cc3ccc(C)cc3)C(C)=C2C(=O)OC)ccc1O`: the half-maximal activity concentration (AC50) was 14.1 µM (active).
On the same count and under the same terms, for `CN=C1N[C@H](c2ccccc2)N(c2ccccc2)S1` the value was 1.26 µM (active).
As for `CCOC(=O)N1CCN(CC(=O)c2ccc3c(c2)CCN3)CC1`, the “activity, negative = inhibition” value was -27.8%.
Consider `CNCCNS(=O)(=O)c1cccc2cnccc12`, for which the AC50 result is “inactive”.
Consider `C=CCNS(=O)(=O)c1cccc2cc(C(=O)O)c(O)cc12`, for which the AC50 was 1.58 µM (active).
On to `CC(C)NC(=O)N1CC[C@@]2(CCCN(C(=O)c3cc(C(F)(F)F)cc(C(F)(F)F)c3)C2)C1`, for which the “activity, negative = inhibition” value was 8.13%.
Regarding `CC(=O)NC1=NN(c2ccccc2)C(=O)C1`, the “activity, negative = inhibition” value was -12.4%.
For the compound `COC(=O)c1ccc(Cl)c(NC(=O)c2ccc(-c3ccccc3)cc2)c1`, the “activity, negative = inhibition” value is -27%.
Take `O=C(CNc1cccc(Cl)c1)c1ccc(Cl)cc1`: the AC50 was 3.16 µM (active).
The same measure, in the same setting: for `O/N=C/c1cc(Cl)ccc1OCc1cccc2ccccc12` the value was 0.112 µM (active).
Same read-out and setting: for `COC(=O)c1cccc(NC(=O)CCCOc2ccccc2)c1` the value was 0.891 µM (active).
On to `OC[C@@H]1O[C@H](O)[C@@H](Cl)[C@H](O)[C@@H]1O`, for which the “activity, negative = inhibition” value is 1.58%.
With `O=C(O)CC1(CC(=O)O)Nc2ccccc2SC1=O`, the activity, negative = inhibition was 2.04% [at 2.29 µM].
For the compound `O=C(OCc1ccccn1)c1ccc(COc2ccccc2Cl)o1`, the AC50 is 7.08 µM (active).
`CSc1nsc(SC)c1NC(=O)OCc1ccccc1`: the AC50 is 10 µM (active).
Take `C[C@@H]1NCC[C@H](CC(=O)O)[C@H]1CC(=O)O`: the activity, negative = inhibition is -6.87% [at 11.4 µM].
Same read-out and setting: for `CCCN(C(=S)Nc1ccccc1)C1CCS(=O)(=O)C1` (centres undefined) the value was -20.8%.
For the compound `O=C(NCc1cc(F)cc2c1OCCO2)[C@H]1C[C@@H]1[C@H](NP(=O)(c1ccccc1)c1ccccc1)c1ccccc1`, the AC50 is 15.8 µM (active).
In the case of `CCCOc1ccc(-c2nc(N)n[nH]2)cc1`, the AC50 is 15.8 µM (active).
For the compound `COCC(=O)N1CCC2(CC1)CN(c1ccccn1)C2`, the “activity, negative = inhibition” value is -4.74%.
Consider `Cc1ccc2nc(Nc3nc(-c4ccccc4)cc(=O)[nH]3)nc(C)c2c1`, for which the AC50 is 4.47 µM (active).
`COCCn1c(=O)c(-c2cccs2)nc2cncnc21`: the AC50 is 3.16 µM (active).
For `CC1CN(C2CCN(C(=O)c3cccc(Cl)c3)CC2)CC(C)O1` (centres undefined), the “activity, negative = inhibition” value is -4.5%.
Consider `CN(C)c1ncc2nc(-c3cc(F)cc(F)c3)c(=O)n(CCC#N)c2n1`, for which the “activity, negative = inhibition” value is -15.7%.
Turning to `CN1/C(=C\C=[N+](C)c2ccccc2)C(C)(C)c2ccccc21`, the “activity, negative = inhibition” value was -11.3%.
For `Cc1cc(Cl)ccc1Oc1ncnc2oc(-c3ccccc3)cc12`, the AC50 was 3.16 µM (active).
`COc1ccc2c(c1)CCC1C2CC[C@]2(C)[C@H](NCCCCCCN3C(=O)C=CC3=O)CC[C@@H]12` (some centres undefined): the “activity, negative = inhibition” value is -3.41%.
`O=C(c1csnn1)N1CCC2(CCCN(c3ccc(-c4ccccc4)cc3)C2)CC1`: the “activity, negative = inhibition” value was -2.91%.
For the compound `O=C(c1cccs1)n1nc(-c2ccc(Cl)cc2)nc1NCc1ccco1`, the AC50 was 0.316 µM (active).
